# Laboratory results from PubChem BioAssay AID1861 (The Scripps Research Institute Molecular Screening Center, 2009).
# The whole screen tested about 290,000 compounds, of which about 3,100 (1.1%) were called active. Shown is part of a subset that was picked to be rich in actives. Unmarked numbers belong to inactive results. No stated cut-off is given here; in the data, active means inhibition above about 16% (passing the limit was not always enough); inactive means the rest.
# Biological target: Neuropeptides B/W receptor type 1 (Homo sapiens) (UniProt P48145)
# Experiment: blockers of human neuropeptide B/W receptor 1 – cell-based, fluorescence, single concentration, primary screen (AID 1861);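 further: cells stimulated with the agonist NPW; 0% = agonist with vehicle and 100% = vehicle without agonist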
# Conditions: GPR7-expressing cells, fluorescence antagonist assay; at 4.4 µM; stronger effect = higher value
# Neuropeptides B/W receptor type 1 (Homo sapiens), sequence (P48145 whole entry, looked up): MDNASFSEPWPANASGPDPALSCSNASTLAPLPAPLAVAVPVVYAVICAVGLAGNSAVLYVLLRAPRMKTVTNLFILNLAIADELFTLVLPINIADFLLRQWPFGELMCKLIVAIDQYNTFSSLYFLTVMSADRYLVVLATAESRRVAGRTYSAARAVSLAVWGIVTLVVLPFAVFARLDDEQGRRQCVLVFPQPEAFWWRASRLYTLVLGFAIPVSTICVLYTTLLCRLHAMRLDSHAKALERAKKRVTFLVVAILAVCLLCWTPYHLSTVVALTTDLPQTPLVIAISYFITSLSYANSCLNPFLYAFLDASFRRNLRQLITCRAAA
row,Compound,inhibition
1,COc1ccc(CNCCc2ccc3c(c2)OCO3)c(OC)c1OC,18.9%
2,CCOC(=O)C1(Cc2ccc(Cl)cc2)CCN(C(C)CCn2cccn2)CC1 (stereo not given),37.6% (active)
3,CSc1ccc(C(=O)C2CCCN(Cc3ccn[nH]3)C2)cc1 (stereo not given),5.68%
4,CCCCCCN=C(CC)c1c(O)n(CCCC)c(=O)[nH]c1=O,-13.1%
5,CN1CCC(OC(=O)c2cccc(F)c2)CC1,1.33%
6,CCOc1ccc(-c2cc(C)[n+](CCN(CC)CC)c(-c3ccc(OCC)cc3)c2)cc1,24.6% (active)
7,Cc1ccnc(-n2c(C)cc(/C=C3\C(=O)NC(=S)N(C)C3=O)c2C)c1,-2.63%
8,COc1ccc(Br)cc1CNCCc1cccc(Cl)c1,35.6% (active)
9,Cc1c(Oc2cc(NN3CCCCC3)c([N+](=O)[O-])cc2[N+](=O)[O-])cccc1[N+](=O)[O-],-6.67%
10,CCN1CCN(Cc2cc(OC)c3c(c2)OCO3)CC1,-5.46%
11,COc1cc2nc(N3CCN(C(=O)[C@@H]4CCCO4)CC3)nc(N)c2cc1OC,-11.2%
12,CCC(C)n1c(O)c(/C=N/Nc2nc3c(c(=O)n(C)c(=O)n3C)n2C)c(=O)[nH]c1=S (stereo not given),-8.09%
13,COc1ccc(CNCCc2c[nH]c3ccccc23)cc1OC,3.96%
14,COC(=O)N(c1ccc(OC)cc1)P1(=S)OCCC(C)O1 (stereo not given),-1.86%
15,CCOC(=O)C1(CCc2ccccc2)CCN(Cc2ccco2)CC1,-1.12%
